# Screens as filed in PubChem BioAssay.
# A selection: hits, their analogues and other compounds. The true share with any hit is near 9%.
# KinaseGlo FLuc = counter-screen: inhibitors of Kinase-Glo firefly luciferase | Kinase-Glo luciferase, ATP luminescence, 8 min | Potency, µM (titrated, usually from 38.3 µM), usual class: inhibitors | actives 0.28% (n = 200,000) | AID 1379; note: nearly all actives have a fitted effect of over 60% in size
#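 Kinase-Glo luciferase light output from ATP and luciferin was measured with 10 uM ATP, within the enzyme's linear range. Buffer: 50 mM imidazole pH 7.2, 50 mM KCl, 7 mM MgCl2, 0.01% Tween 20, 0.05% BSA; luminescence read after 8 min at ambient temperature.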
# HTT ATP protect = cytoprotection in Huntington HTT-Q103 PC12 cell model. actives 0.14% (n = 230,000). PC12 HTT-Q103 induced, cytoprotection, ATP luminescence, 40 h. Potency, µM (highest dose often 56.4 µM), usual class: activators; note: nearly all actives have a fitted effect of over 45% in size
#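 Rat PC12, Q103 Htt exon1-GFP fusion, ecdysone promoter; tebufenozide inducer 100 nM final; compound titration; qHTS, 1500 cells/well; ATPlite luminescent read.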
# HttQ103 aggreg = reduces HttQ103-GFP aggregates in PC12 cells; PC12 HttQ103-GFP aggregates, Acumen cytometry, 40 h; actives 1.1% (n = 220,000); Potency, µM (titrated, usually from 46.1 µM), hits mostly inhibitors; note: nearly all actives have a fitted effect of over 60% in size
#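 Aggregate formation scored by laser-scanning cytometer (488 excitation, 500–530 emission) in lysed PC12 cells expressing Q103-GFP after 100 nM tebufenozide induction; library tested in dose series, with ATPLite reagent added in the multiplex.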
# HPGD inh = inhibitors of human 15-hydroxyprostaglandin dehydrogenase (HPGD); AID 894; P15428; Potency, µM, usual class: inhibitors; purified HPGD, NADH fluorescence kinetic, PGE2 substrate; actives 4.3% (n = 150,000); active = well fitted inhibition curve with a large enough effect, not every such curve was filed as active; inconclusive = small, poorly fitted or top-dose-only effect, or another doubt; inactive = no such curve, though single readings can be large or run the other way
# Target sequence (P15428 whole entry, looked up): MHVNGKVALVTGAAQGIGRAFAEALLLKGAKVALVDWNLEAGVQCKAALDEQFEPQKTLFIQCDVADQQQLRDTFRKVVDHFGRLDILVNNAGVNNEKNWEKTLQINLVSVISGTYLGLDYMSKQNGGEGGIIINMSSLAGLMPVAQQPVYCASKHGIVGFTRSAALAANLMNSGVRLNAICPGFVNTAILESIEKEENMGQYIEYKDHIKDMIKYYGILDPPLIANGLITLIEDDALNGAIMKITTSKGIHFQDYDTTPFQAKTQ
#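 20 nM HPGD preincubated 15 min at room temperature with compound in 50 mM Tris-HCl pH 8, 0.01% Tween 20. Started with 1 mM NAD+ and 30 uM prostaglandin E2; NADH fluorescence (360/450 nm) read 5 times over 30-s intervals, last minus first.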
# LMNA splice mod = modulators of lamin A splicing. AID 1487. HeLa LMNA splicing GFP/RFP minigene ratio, 48 h. Potency, µM (top dose mostly 46.1 µM), usual class: inhibitors. actives 0.01% (n = 200,000); active = well fitted inhibition curve with a large enough effect in the signal ratio, with a control signal flat, not every such curve was filed as active; inconclusive = small, poorly fitted or top-dose-only effect, or effect the other way, or a change in a side signal; the % refers to the signal ratio
#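 Read-out is the ratio of GFP to DsRed2 object intensity, acquired by 488 nm laser-scanning cytometry on HeLa lamin A-EGFP minigene reporter cells. Compound incubation 48 hrs at 37 °C in Opti-MEM with 2% FBS; DMSO 0.5% final.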
# ALDH1A1 inh = blocks purified human ALDH1A1 activity; actives 7.3% (n = 220,000); P00352; Potency, µM (highest dose often 75.3 µM), usual class: inhibitors; Purified ALDH1A1, NADH fluorescence, propionaldehyde substrate; AID 1030; active = well fitted inhibition curve with a large enough effect, not every such curve was filed as active; inconclusive = small, poorly fitted or top-dose-only effect, or another doubt; inactive = no such curve, though single readings can be large or run the other way
# A number is an active result; i = inactive; ? = inconclusive; nt = no result shown; [ ] = dose if it differs, or a comment. Unless noted, calls come from the whole dose curve; as a rule, active = well fitted curve in the direction sought with a large enough effect; inconclusive = small, poorly fitted or top-dose-only effect, or another doubt; inactive = no such curve, though single readings can be large; an effect the other way counts as inactive or inconclusive.
SMILES,KinaseGlo FLuc,HTT ATP protect,HttQ103 aggreg,HPGD inh,LMNA splice mod,ALDH1A1 inh
CCOc1ccc(/C=C2\SC(=S)NC2=O)cc1OC,i,i[10 µM],i[9.22 µM],nt,?,?
Nc1c(S(=O)(=O)c2ccccc2)cnc2c(-c3ccc(F)cc3)cnn12,i,i,i,?,?,?
COc1cc(OC)c2c(=O)cc(-c3ccccc3)oc2c1,nt,i[10 µM],i[9.22 µM],nt,nt,?
C(=C\c1ccccc1)/CNCC1CCCO1 (centres undefined),i,i,i,nt,nt,25µM
C=CCN(Cc1cc(OC)ccc1OC)S(=O)(=O)N(C)C,i,i[0.074 µM],i,i,i,i
CC1(c2ccccc2)CC(C)(C)N2C(=O)C(=O)c3cccc1c32 (centres undefined),i,i[10 µM],i[9.22 µM],nt,i,0.5µM
CC1(C)C2CCC(C2)C1(C)N=C1OC(CCl)CS1 (centres undefined),nt,i[10 µM],i[9.22 µM],nt,nt,?
CN(CC(=O)Nc1ccc(Cl)cc1)c1ccc(S(=O)(=O)N2CCCCC2)cc1[N+](=O)[O-],i,i[10 µM],i,i,?,11.2µM
Cc1ccc2cc3cc(C(=O)N4CCCCC4C)oc3nc2c1 (centres undefined),i,i,i,15.8µM,i,?
CCN=C1SC(CC(=O)NCCc2ccc(OC)cc2)C(=O)N1CC (centres undefined),i,i,i,i,i,i
COc1cccc2cc(C(=O)N3CCN(c4ccccn4)CC3)c(=O)oc12,i,i,i,i,i,?
CCOc1ccc(NC(=O)CN2CCN(CC(=O)Nc3ccc(F)cc3)CC2)cc1,i,i,i,i,i,12µM
CCOc1ccc(N=c2oc3cc(O)ccc3cc2C(=O)NCC2CCCO2)cc1 (centres undefined),i,i,?,?,i,?
CC(C)C(=O)NC(c1ccccc1)c1cc([N+](=O)[O-])c2cccnc2c1O (centres undefined),i,i[10 µM],8.91µM,i,?,i
COc1ccc(NC(=O)OCCN2CCN(Cc3ccccc3)CCC2=O)cc1,i,i,i,i,?,i
O=C(CSc1nc2cc(Cl)ccc2s1)c1cc2ccccc2o1,i,i,i,?,i,28µM
S=C(Nc1cccc(Br)c1)c1ccccc1,i,nt,i,13µM,?,i
Cc1cc2c(ncn2C(C)C)c(NS(=O)(=O)c2ccc(F)cc2)c1C,i,i,i,nt,i,i
O=C(NCc1ccco1)C1CCCN(S(=O)(=O)c2cccc3cccnc23)C1 (centres undefined),i,i,i,i,i,25.1µM
O=C1C(=C(O)c2ccccc2)C(=O)c2ccccc21,i,i,?,i,?,4µM
COCc1[nH]nc2c1C(c1ccnc3ccccc13)C(C#N)=C(N)O2 (centres undefined),i,i,i,i,i,?
C/C(=N\NC(=O)COc1ccc(C(C)(C)C)cc1)c1cc2ccccc2o1,i,i[0.074 µM],i,?,?,i
Cc1ccc(/C=C/C(=O)N2CCN(c3ncccn3)CC2)o1,i,i[10 µM],?,20µM,i,3.5µM
COc1cccc(-c2nc(-c3ccc(Br)o3)no2)c1,nt,i[10 µM],i[9.22 µM],nt,i,nt
CCCCNC(=S)Nc1cccc(C(C)=O)c1,i,i[10 µM],i,32µM,i,i
SMILES,KinaseGlo FLuc,HTT ATP protect,HttQ103 aggreg,HPGD inh,LMNA splice mod,ALDH1A1 inh
CCOC(=O)c1c(C)oc2c1c(C(c1ccccc1)N1CCOCC1)c(O)c1ccccc12 (centres undefined),i,i,i,?,i,3.5µM
CC(=O)N1CCc2c(sc(NC(=O)c3ccc([N+](=O)[O-])o3)c2C#N)C1,i,i,i[9.22 µM],nt,?,3.2µM
CCCCc1n[nH]c2c1/C(=N/O)CC(c1ccccc1)C2 (centres undefined),i,i[10 µM],?,2.51µM,?,i
Cc1[nH]n(-c2ccc(Cl)c(Cl)c2)c(=O)c1CCO,i,i,i,nt,nt,?
COc1cccc(-c2ccc3ncnc(N4CCOCC4)c3c2)c1,nt,i,nt,nt,?,i
COc1ccc(-c2[nH]ncc2CN(C)C(C)c2cccs2)c(F)c1 (centres undefined),i,i,i,nt,nt,?
COC(=O)NC(/C(C(=O)OC)=C(\C)NCc1ccccc1)c1ccccc1 (centres undefined),nt,i[10 µM],nt,nt,nt,i[13.5 µM]
Cc1ccc(SCc2ccc(C(=O)N3CCCC3)cc2)cc1,i,i,11.2µM,nt,nt,?
N#Cc1ccccc1NC(=S)Nc1ccc(F)cc1,i,i[10 µM],i[9.22 µM],nt,?,i
O=C(Nc1ccc(Oc2cccnc2)cc1)c1ccccc1Cl,nt,nt,11.2µM,nt,i,?
COC(=O)NCc1ccc2c(c1)OCO2,i,i,i,i,i,i
Cc1cc2cc(C(c3nnnn3C(C)(C)C)N(Cc3ccco3)CC3CCCO3)c(=O)[nH]c2cc1C (centres undefined),i,i,i,i,i,i
C/C(=N\Nc1ccc([N+](=O)[O-])cc1)c1cccc(N)c1,i,i,i,i,i,i
CCN(CC)S(=O)(=O)c1ccc(N2CCOCC2)c(NC(=O)CCOc2ccccc2)c1,nt,i[10 µM],i[9.22 µM],nt,nt,nt
COC(=O)C(C)n1cnc2c(nnn2Cc2ccc(Cl)cc2)c1=O (centres undefined),i,?,i,28µM,i,i
Cc1cc(C(F)(F)F)c2c(=O)[nH]c(=O)n(Cc3ccccc3)c2n1,i,i,i,10µM,i,i
CCN(CC)c1ccc(NC(=O)c2ccc(=O)[nH]c2)cc1S(=O)(=O)Nc1ccccc1OC,i,i,i,nt,i,3.98µM
Cc1ccc(NC(=O)c2oc3c(c2C)C(=O)CC(C)(C)C3)cc1,i,i[0.074 µM],i,i,i,?
CCOC(=O)C1=C(C)NC(C)=C(C(=O)OCC)C1c1nc2ccccc2[nH]1,nt,i[10 µM],nt,nt,nt,nt
N#C/C(=C/c1ccc(Sc2nc3ccccc3[nH]2)o1)c1cccc(Br)c1,i,i,i,?,?,?
O=C(COC(=O)c1ccc(Br)o1)Nc1ncc(Cl)cc1Cl,i,i,i,nt,i,19µM
Cc1noc(C)c1-c1ccc2ncnc(N3CCOCC3)c2c1,nt,i,nt,nt,10µM,i
c1ccc(-c2nnc3sc(-c4ccncc4)nn23)cc1,i,i,i,i,i,?
CC(C)C[C@H](NC(=O)[C@@H](Cc1c[nH]c2ccccc12)NC(=O)[C@@H](Cc1ccc(O)cc1)NC(=O)[C@@H](CO)NC(=O)[C@@H](Cc1c[nH]c2ccccc12)NC(=O)C(Cc1cnc[nH]1)NC(=O)C1CCC(=O)N1)C(=O)N[C@@H](CCCN=C(N)N)C(=O)N1CCC[C@@H]1C(=O)NCC(N)=O (some centres undefined),nt,i,i,nt,nt,nt
CC(C)N(Cc1nccn1C)C(=O)c1cc(COc2ccc3ncccc3c2)on1,i,i,20µM,nt,nt,i
CC(=O)Nc1ccc(N2CCCCC2)c(C(=O)Nc2cccc(C)c2)c1,i,i,i,i,i,11µM
